Measured values: PubChem BioAssay (Tox21)
Where “and” joins values, the source holds several entries; their conditions need not be identical. Identical values can stand only once. Results filed as inconclusive are left out. Some structures have more than one record in an assay (separate samples or runs), and their calls can disagree. Calls of active or inactive are those of the source. Unless noted, calls come from the whole dose curve; as a rule, active = well fitted curve in the direction sought with a large enough effect in the repeat runs; inconclusive = weak or mixed curves; inactive = no such curve, though single readings can be large; an effect the other way counts as inactive or inconclusive.

Assays:
[1] = qHTS assay to identify small molecule agonists of H2AX (AID 1224845; active = well fitted activation curve with a large enough effect in the signal ratio in the repeat runs, not every such curve was filed as active; the % refers to the signal ratio)
Summary of the method: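 Phospho-H2AX Ser139 measured by HTRF (ex 320 nm; em 665 and 620 nm) after 24 hr antibody incubation. Compounds, 15 concentrations, 0.76% DMSO, were applied to CHO-K1 cells for 3hr at 37C before lysis.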

[2] = qHTS assay to identify small molecule agonists of the hypoxia (HIF-1) signaling pathway (AID 1224846; active = well fitted activation curve with a large enough effect in the signal ratio in the repeat runs, not every such curve was filed as active; the % refers to the signal ratio)
Summary of the method: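 ME-180 HRE-bla reporter cells; compounds in DMSO, 17 h at 37C; read-out beta-lactamase via CCF4-AM FRET.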

[3] = qHTS assay to identify small molecule agonists of H2AX - cell viability counter screen (AID 1224847; calls by dose curve; note: nearly all actives have a fitted effect of over 30% in size; note: potency is the fitted concentration of half-maximal effect)
Summary of the method: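 Counter-screen for viability: CellTiter-Glo ATP luminescence read after 3 h compound treatment (15-point titration, 0.76% DMSO final) of CHO-K1 cells at 37C, with 30 min room-temperature reagent incubation.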

[4] = qHTS RealTime-Glo MT Cell Viability Assay in HepG2 cells - 24 hour (AID 1224867); note: nearly all actives have a fitted effect of over 50% in size
Summary of the method: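 Viability was tracked continuously by NanoLuc luminescence from prosubstrate reduced by living HepG2 cells, at successive time points over 40 h of compound exposure. Cells with reagent were preincubated 5 h at 37 °C before compound addition.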

[5] = qHTS RealTime-Glo MT Cell Viability Assay in HEK293 cells - 32 hour (AID 1224868); note: nearly all actives have a fitted effect of over 50% in size; note: potency is the fitted concentration of half-maximal effect
Summary of the method: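 Viability tracked continuously by luminescence as live cells reduce a prosubstrate for NanoLuc; HEK293 cells preincubated 5 h, compound-treated at 37 C, and read at 0, 8, 16, 24, 32 and 40 h.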

[6] = A CellTox Green Cytotoxicity Assay to monitor cytotoxicity in HEK293 cells - 0 hour (AID 1224869); note: nearly all actives have a fitted effect of over 50% in size
Summary of the method: (§1)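 Real-time, in one plate: 600 HEK293 cells/well with dead-cell DNA dye, pinned compound after 5 h, 37 C incubation over 40 h; viable cells give no appreciable fluorescence.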

[7] = qHTS RealTime-Glo MT Cell Viability Assay in HepG2 cells - 40 hour (AID 1224870); note: nearly all actives have a fitted effect of over 50% in size
Summary of the method: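 Real-time viability: cells seeded at 600 per well together with NanoLuc and cell-permeant prosubstrate, compounds added after 5 h incubation. Luminescence tracked at 0, 8, 16, 24, 32 and 40 h of exposure.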

[8] = A CellTox Green Cytotoxicity Assay to monitor cytotoxicity in HEK293 cells - 40 hour (AID 1224871); note: nearly all actives have a fitted effect of over 45% in size; note: potency is the fitted concentration of half-maximal effect
Summary of the method: as §1

[9] = qHTS assay to identify small molecule antagonists of the estrogen related receptor (ERR) signaling pathway from Tox21 library (AID 1224848); note: nearly all actives have a fitted effect of over 50% in size; note: potency is the fitted concentration of half-maximal effect
Summary of the method: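 Luciferase luminescence (ONE-Glo, 30 min room temperature) was the read-out. Cells of the NTP-supplied ERR line, 2,000 per well, were given 6 h at 37 C before compound addition in DMSO and 18 h exposure at 37 C.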

[10] = qHTS assay to identify small molecule agonists of the estrogen related receptor (ERR) signaling pathway from Tox21 library (AID 1224849; calls by dose curve; note: nearly all actives have a fitted effect of over 15% in size); details: ERR reporter cell line, ONE-Glo luciferase, 18 h
Summary of the method: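 Luciferase activity in ERR pathway reporter cells served as the agonist readout; exposure lasted 18 h at 37 C, with ONE-Glo detection after 30 min at room temperature.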
% is set by controls: 0 for no effect and ±100 for the full control effect.

Cc1cc(O)cc(C)c1Cl
inactive: Potency [1] | outcome [2] | Potency [3] | Potency [4] | Potency [5] | Potency [6] | Potency [7] | Potency [8]

CCC(C)C=O (configuration not stated)
inactive and 3.47 µM (active): Potency [5]
inactive: Potency [1] | outcome [2] | Potency [3] | Potency [6] | Potency [7] | Potency [8]

C=C1C2CCC(C2)C1(C)C (configuration not stated)
inactive: Potency [1] | outcome [2] | Potency [3] | Potency [9] | activity change, positive = activation ([10]; at 92.4 µM (top of the series)) 0.557% and 4.73% | Potency [4] | Potency [5] | Potency [6] | Potency [7] | Potency [8]

CCCCC/C=C\C/C=C\CCCCCCCC(=O)OC
inactive and 54.9 µM (active): Potency [8]
inactive: Potency [1] | outcome [2] | Potency [3] | Potency [4] | Potency [5] | Potency [6] | Potency [7]

Cc1ccc(N)c(S(=O)(=O)O)c1
inactive: Potency [1] | outcome [2] | Potency [3] | Potency [5] | Potency [6] | Potency [7] | Potency [8]

OC[C@@H](O)[C@H](O)[C@H](O)[C@@H](O)CO
inactive: Potency [1] | outcome [2] | Potency [3] | Potency [9] | activity change, positive = activation ([10]; at 42.5 µM (top of the series)) 4.66% and 4.1% | Potency [5] | Potency [7] | Potency [8]

NCc1cccc(CN)c1
inactive: Potency [1] | outcome [2] | Potency [3] | Potency [4] | Potency [5] | Potency [6] | Potency [7]

CC(C)(N=C=O)c1cccc(C(C)(C)N=C=O)c1
54 µM (active) and inactive: Potency [9]
inactive: Potency [1] | outcome [2] | Potency [3] | activity change, positive = activation ([10]; at 92.4 µM (top of the series)) -40.3% and 2.13% | Potency [4] | Potency [5] | Potency [6] | Potency [7] | Potency [8]

CCCCOCCO
inactive: Potency [1] | outcome [2] | Potency [3] | Potency [9] | activity change, positive = activation ([10]; at 92.4 µM (top of the series)) 5.31% and -0.958% | Potency [4] | Potency [5] | Potency [7] | Potency [8]

C=C(C)C(=O)OCCCCCCCCCCCC
inactive: Potency [1] | outcome [2] | Potency [3] | Potency [9] | activity change, positive = activation ([10]; at 92.4 µM (top of the series)) 5.32% and 1.41% | Potency [5] | Potency [6] | Potency [7] | Potency [8]

CCCCCCOC(C)=O
inactive: Potency [1] | outcome [2] | Potency [3] | Potency [9] | activity change, positive = activation ([10]; at 92.4 µM (top of the series)) 8.85% and -7.41% | Potency [5] | Potency [6] | Potency [7] | Potency [8]

CC(=O)Nc1ccc(C(=O)O)cc1
inactive: Potency [1] | outcome [2] | Potency [3] | Potency [4] | Potency [5] | Potency [7] | Potency [8]

CC1(C)CC(N=C=O)CC(C)(CN=C=O)C1 (configuration not stated)
inactive: Potency [1] | outcome [2] | Potency [3] | Potency [4] | Potency [5] | Potency [6] | Potency [7] | Potency [8]

C=C(C)C(=O)OCCCCCC
inactive: Potency [1] | outcome [2] | Potency [3] | Potency [4] | Potency [5] | Potency [6] | Potency [7] | Potency [8]

O=[N+]([O-])C(CO)(CO)CO
inactive: Potency [1] | outcome [2] | Potency [3] | Potency [9] | activity change, positive = activation ([10]; at 92.4 µM (top of the series)) 10.1% and 10.2% | Potency [4] | Potency [5] | Potency [7] | Potency [8]

CC1=C(/C=C/C(C)=C/C=C/C(C)=C/CO)C(C)(C)CCC1
inactive: outcome [2] | Potency [3] | Potency [9] | activity change, positive = activation ([10]; at 92.4 µM (top of the series)) -2.72% and -18.5% | Potency [4] | Potency [5] | Potency [6] | Potency [7]

O=S(=O)(Oc1ccc(Cl)cc1Cl)c1ccccc1
inactive: outcome [2] | Potency [9] | activity change, positive = activation ([10]; at 92.4 µM (top of the series)) -20% and 8.74% | Potency [4] | Potency [5] | Potency [6] | Potency [7] | Potency [8]
active: Potency [3] 91.4 µM and 50.5 µM

CCCCC(CC)COC(C)=O (configuration not stated)
inactive: outcome [2] | Potency [3] | Potency [9] | activity change, positive = activation ([10]; at 92.4 µM (top of the series)) 8.75% and 0.0839% | Potency [4] | Potency [5] | Potency [7] | Potency [8]

Cn1c([N+](=O)[O-])cnc1COC(N)=O
inactive: Potency [1] | Potency [3] | Potency [9] | activity change, positive = activation ([10]; at 42.5 µM (top of the series)) 3.23% | activity change, positive = activation ([10]; at 92.4 µM (top of the series)) 6.73% | Potency [4] | Potency [5] | Potency [6] | Potency [7] | Potency [8]

CCCCCCCCCC(=O)O
inactive: outcome [2] | Potency [3] | Potency [9] | activity change, positive = activation ([10]; at 92.4 µM (top of the series)) -1.8% and -5.57% | Potency [4] | Potency [5] | Potency [6] | Potency [7] | Potency [8]

CC#C[C@]1(O)CC[C@H]2[C@@H]3CCC4=CC(=O)CCC4=C3[C@@H](c3ccc(N(C)C)cc3)C[C@@]21C
inactive: outcome [2] | Potency [3] | activity change, positive = activation ([10]; at 42.5 µM (top of the series)) -53.3% | activity change, positive = activation ([10]; at 92.4 µM (top of the series)) -62.2% | Potency [4] | Potency [6] | Potency [7] | Potency [8]
active: Potency [9] 26.6 µM | Potency [5] 49 µM

CC(C)NCC(O)COc1cccc2ccccc12 (configuration not stated)
inactive: Potency [1] | Potency [3] | Potency [6] | Potency [7] | Potency [8]

O=C(c1ccc(O)cc1)c1ccc(O)cc1O
inactive: Potency [1] | outcome [2] | Potency [4] | Potency [5] | Potency [6] | Potency [7] | Potency [8]

CC1=CC[C@H]2C[C@@H]1C2(C)C
inactive: Potency [1] | outcome [2] | Potency [3] | Potency [5] | Potency [6] | Potency [7] | Potency [8]
